Where a chain is given by its changes, count along the chain named.

The results in this text go back to article PMC8384837, “Expanding the binding specificity for RNA recognition by a PUF domain”.

What all share (experiment): yeast three-hybrid, YBZ-1, SC-Leu-His + 0.5 mM 3-AT, 4 days
Holding throughout (settings): tags: N-Gal4 AD-HA kept; label: inside an RPR1-promoter hybrid RNA with tandem MS2 sites; ssRNA

The target of one assay is PUM1 PUF domain R4-PYV (Homo sapiens, UniProt Q14671 828-1176, N971P;H972Y;Q975V). A digest of the protocol:
(§1)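 The interaction score is the log change in how often each variant appears, from input to selection. Frequencies came from PCR-amplified, Illumina-sequenced repeat regions of Pumilio-1 PUF domain libraries grown in strain YBZ-1 (LexA–MS2 coat fusion, HIS3 reporter) alongside matching RNA elements. Input plates were SC-Leu and selection plates were SC-Leu-His + 0.5 mM 3-AT, each for four days, and the log2 calculation used a pseudocount of 1 where a variant was absent.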

A further assay concerns the target PUM1 PUF domain R5-KRL (Homo sapiens, UniProt Q14671 828-1176, C1007K;Q1011L). A digest of the protocol:
as §1

The target of the next assay is PUM1 PUF domain R7-RRE (Homo sapiens, UniProt Q14671 828-1176, S1079R;N1080R). The procedure, abridged: as §1
For a further assay, the target named is T1, PUM1 PUF domain R6-VYC (Homo sapiens, UniProt Q14671 828-1176, N1043V;Q1047C).
T1 sequence: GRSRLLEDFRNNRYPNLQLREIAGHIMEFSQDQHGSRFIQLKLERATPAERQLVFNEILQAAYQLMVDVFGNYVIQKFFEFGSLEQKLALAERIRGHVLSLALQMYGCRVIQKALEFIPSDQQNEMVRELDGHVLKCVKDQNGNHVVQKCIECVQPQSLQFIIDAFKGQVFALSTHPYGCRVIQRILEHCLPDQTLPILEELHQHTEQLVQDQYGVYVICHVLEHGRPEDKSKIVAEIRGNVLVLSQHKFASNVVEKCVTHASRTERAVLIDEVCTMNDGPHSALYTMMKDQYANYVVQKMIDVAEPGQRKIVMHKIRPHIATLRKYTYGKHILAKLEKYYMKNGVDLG
The procedure, abridged: as §1

The target in another assay is PUM1 PUF domain R8-RFQ (Homo sapiens, UniProt Q14671 828-1176, N1122R;Y1123F). A digest of the protocol:
as §1

Another assay has as its target PUM1 PUF domain R5-KDR (Homo sapiens, UniProt Q14671 828-1176, C1007K;R1008D;Q1011R). The procedure, abridged: as §1
Another assay has as its target PUM1 PUF domain R5-RMD (Homo sapiens, UniProt Q14671 828-1176, C1007R;R1008M;Q1011D). The procedure, abridged:
as §1

The next assay addresses PUM1 PUF domain R3-DYA (Homo sapiens, UniProt Q14671 828-1176, C935D;R936Y;Q939A). A digest of the protocol: as §1
Another assay has as its target PUM1 PUF domain R4-EHF (Homo sapiens, UniProt Q14671 828-1176, N971E;Q975F). The procedure, abridged:
as §1

The next assay deals with T2, PUM1 PUF domain R6-DFQ (Homo sapiens, UniProt Q14671 828-1176, N1043D;Y1044F).
T2 sequence: T1 sequence with V216D, Y217F, C220Q
The procedure, abridged: as §1

As for “GGCUAGAACUAGUGGAUCCCCCGGCGCCCGGCGGCUCGAGCCCGGGUAAGUGUACAUAGUCUGCAUGCCGCCGGGCGCCAUGCCUGCAGGUCGACUCUAGAAAACAUG”, in the assay with PUM1 PUF domain R4-PYV, the binding signal is 6.43 log2 enrichment (interaction score).

In the case of “GGCUAGAACUAGUGGAUCCCCCGGCGCCCGGCGGCUCGAGCCCGGGUAAGUGUGAAUAGUCUGCAUGCCGCCGGGCGCCAUGCCUGCAGGUCGACUCUAGAAAACAUG”, the binding signal with PUM1 PUF domain R5-KRL is 0.47 log2 enrichment (interaction score).

For “GGCUAGAACUAGUGGAUCCCCCGGCGCCCGGCGGCUCGAGCCCGGGUAAGUCUAAAUAGUCUGCAUGCCGCCGGGCGCCAUGCCUGCAGGUCGACUCUAGAAAACAUG”, the binding signal with PUM1 PUF domain R7-RRE was 3.75 log2 enrichment (interaction score).

As to “GGCUAGAACUAGUGGAUCCCCCGGCGCCCGGCGGCUCGAGCCCGGGUAAGUGAAAAUAGUCUGCAUGCCGCCGGGCGCCAUGCCUGCAGGUCGACUCUAGAAAACAUG”, the binding signal with PUM1 PUF domain R6-VYC is 6.26 log2 enrichment (interaction score).

In the case of “GGCUAGAACUAGUGGAUCCCCCGGCGCCCGGCGGCUCGAGCCCGGGUAAGGGUAAAUAGUCUGCAUGCCGCCGGGCGCCAUGCCUGCAGGUCGACUCUAGAAAACAUG”, in the assay with PUM1 PUF domain R8-RFQ, the binding signal is 2.44 log2 enrichment (interaction score).

“GGCUAGAACUAGUGGAUCCCCCGGCGCCCGGCGGCUCGAGCCCGGGUAAGUGUCAAUAGUCUGCAUGCCGCCGGGCGCCAUGCCUGCAGGUCGACUCUAGAAAACAUG”: the binding signal with PUM1 PUF domain R5-KDR was 4.77 log2 enrichment (interaction score); in the assay with PUM1 PUF domain R5-KRL, 3.16 log2 enrichment (interaction score); in the assay with PUM1 PUF domain R5-RMD, 4.23 log2 enrichment (interaction score).

Take “GGCUAGAACUAGUGGAUCCCCCGGCGCCCGGCGGCUCGAGCCCGGGUAAGUGUAAGUAGUCUGCAUGCCGCCGGGCGCCAUGCCUGCAGGUCGACUCUAGAAAACAUG”: the binding signal in the assay with PUM1 PUF domain R3-DYA was 1.16 log2 enrichment (interaction score).

“GGCUAGAACUAGUGGAUCCCCCGGCGCCCGGCGGCUCGAGCCCGGGUAAGUGUUAAUAGUCUGCAUGCCGCCGGGCGCCAUGCCUGCAGGUCGACUCUAGAAAACAUG”: the results for the binding signal with PUM1 PUF domain R5-KDR and with PUM1 PUF domain R5-KRL were 2.77 log2 enrichment (interaction score) and 3 log2 enrichment (interaction score), respectively.

On to “GGCUAGAACUAGUGGAUCCCCCGGCGCCCGGCGGCUCGAGCCCGGGUAAGUGUAUAUAGUCUGCAUGCCGCCGGGCGCCAUGCCUGCAGGUCGACUCUAGAAAACAUG”, for which the binding signal with PUM1 PUF domain R4-PYV is 7.86 log2 enrichment (interaction score); with PUM1 PUF domain R4-EHF, 5.95 log2 enrichment (interaction score).

As to “GGCUAGAACUAGUGGAUCCCCCGGCGCCCGGCGGCUCGAGCCCGGGUAAGUGUAAAUAGUCUGCAUGCCGCCGGGCGCCAUGCCUGCAGGUCGACUCUAGAAAACAUG”, the binding signal with PUM1 PUF domain R8-RFQ is 2.11 log2 enrichment (interaction score); in the assay with PUM1 PUF domain R3-DYA, 5.02 log2 enrichment (interaction score); with PUM1 PUF domain R4-PYV, 5.22 log2 enrichment (interaction score); with PUM1 PUF domain R5-KRL, 1.09 log2 enrichment (interaction score); in the assay with PUM1 PUF domain R6-DFQ, 8.15 log2 enrichment (interaction score).

“GGCUAGAACUAGUGGAUCCCCCGGCGCCCGGCGGCUCGAGCCCGGGUAAGCGUAAAUAGUCUGCAUGCCGCCGGGCGCCAUGCCUGCAGGUCGACUCUAGAAAACAUG”: the binding signal with PUM1 PUF domain R8-RFQ is 5.63 log2 enrichment (interaction score).
